Assay results reported in PubChem BioAssay (NCATS).
Results filed as inconclusive are left out. Where a call stands in place of a potency, no number is given. Calls of active or inactive are those of the source. Unless noted, the call rests on the fitted dose curve; in most records, active means well fitted inhibition curve with a large enough effect; inconclusive means small, poorly fitted or top-dose-only effect; inactive means flat fitted curve, though single readings scatter.

Columns and labels:
[1] = molecular target: Glutathione peroxidase 1 (Homo sapiens) (UniProt P07203); test: Primary qHTS Assay for Inhibitors of Recombinant Selenoprotein Glutathione Peroxidase 1 (GPX1) (AID 1845191); settings: recombinant GPX1, GR-coupled NADPH fluorescence, 15 min; series mostly up to 48.8 µM; further: nearly all actives have a fitted effect of over 65% in size; further: potency means the concentration at half of the fitted maximal effect
Summary of the method: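 10 nM GPX1 + cpd, 30 min RT; start w/ 1 mM GSH, 0.5 mM cumene hydroperoxide, 0.5 mM NADPH, 100 nM GR, 0.01% BSA; buffer 50 mM Tris-HCl pH 7.5, 2 mM EDTA, 150 mM NaCl; Fl 340/450, 0 & 15 min.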

[2] = molecular target: Phospholipid hydroperoxide glutathione peroxidase GPX4 (Homo sapiens) (UniProt P36969); test: Primary qHTS Assay for Inhibitors of Recombinant Selenoprotein Glutathione Peroxidase 4 (GPX4) (AID 1845192); settings: recombinant GPX4, GR-coupled NADPH fluorescence, 15 min; series mostly up to 50 µM; further: nearly all actives have a fitted effect of over 65% in size
Summary of the method: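 NADPH consumption, followed by fluorescence at 340/450 nm between 0 and 15 min, reports GPX4 activity via coupled glutathione reductase (100 nM). Enzyme 200 nM was pre-exposed to compound 30 min; 0.5 mM cumene hydroperoxide and 1 mM GSH served as substrates.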

[3] = qHTS profiling for inhibitors of Plasmodium falciparum proliferation (AID 504749); further: nearly all actives have a fitted effect of over 60% in size; further: potency means the concentration at half of the fitted maximal effect; settings: P. falciparum in erythrocytes, SYBR Green DNA, 72 h
Summary of the method: (§1)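 Three-day growth assay of blood-stage parasites in erythrocytes (0.3% parasitemia, 2.5% hematocrit) at 37 C, 5% CO2, quantified by SYBR Green DNA staining after overnight detergent lysis.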

[4] = system: 3D7; test: as above; settings: P. falciparum in erythrocytes, SYBR Green DNA, 72 h; series mostly up to 28.7 µM
Summary of the method: as §1

[5] = system: 7G8; test: as above; settings: P. falciparum in erythrocytes, SYBR Green DNA, 72 h; series mostly up to 28.7 µM
Summary of the method: as §1

[6] = system: AA1029; test: as above; settings: P. falciparum in erythrocytes, SYBR Green DNA, 72 h; series mostly up to 28.7 µM
Summary of the method: as §1

[7] = molecular target: Luciferin 4-monooxygenase (Photinus pyralis) (UniProt P08659); test: Primary firefly luciferase (FLuc) qHTS assay for identification of artifact compounds. (AID 1845220); settings: purified firefly luciferase, luminescence, 5 min; series mostly up to 54.1 µM; further: nearly all actives have a fitted effect of over 60% in size
Summary of the method: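 Compounds sat 15 min at room temperature with 10 uM luciferin and 10 uM ATP (pH 7.6 Tris acetate). Firefly luciferase (10 nM final) was then added, and luminescence was read 5 min later. Data normalized to no-enzyme and DMSO controls were Hill-fitted.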

[8] = system: Nanoluciferase (engineered Oplophorus gracilirostris luciferase); test: Primary Nanoluciferase (NLuc) qHTS assay for identification of artifact compounds. (AID 1845222); settings: NLuc-conditioned medium, Nano-Glo luminescence, 5 min; series mostly up to 54.1 µM
Summary of the method: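 Luminescence from secreted NLuc (filtered, 1:55-diluted S16 cell medium) read 5 min after Nano-Glo substrate; compounds preincubated 15 min, RT. Hill fits of inhibition normalized to DMSO and no-enzyme.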

[9] = qHTS drug screen for cell cycle checkpoint inhibitors in PARPi-resistant BRCA-mutant ovarian cancer cell lines. (AID 1963452; calls by dose curve); settings: PEO1/OlaR viability, CellTiter-Glo luminescence, 96 h, stronger effect = lower value
Summary of the method: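 PEO1, PEO4 and PEO1/OlaR ovarian cancer cells, 600 per well, exposed 96 h at 37C to a dilution series. Viability read by CellTiter-Glo luminescence, normalized to DMSO and empty wells; activity summarized as Z-AUC.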

[10] = at 28.7 µM (top of the series), parasite line A
[11] = at 28.7 µM (top of the series), parasite line B
[12] = at 12.8 µM (top of the series), parasite line A
[13] = at 12.8 µM (top of the series), parasite line B
[14] = measured here: PEO1 parental Z-AUC

Chain of Phospholipid hydroperoxide glutathione peroxidase GPX4 (Homo sapiens) (P36969 whole entry, looked up): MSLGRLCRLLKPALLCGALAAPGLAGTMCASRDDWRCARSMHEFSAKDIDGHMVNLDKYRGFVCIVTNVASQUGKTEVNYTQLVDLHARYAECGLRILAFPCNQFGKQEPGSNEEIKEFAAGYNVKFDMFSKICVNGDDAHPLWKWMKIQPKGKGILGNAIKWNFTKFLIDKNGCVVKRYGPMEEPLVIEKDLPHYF
Chain of Glutathione peroxidase 1 (Homo sapiens) (P07203 whole entry, looked up): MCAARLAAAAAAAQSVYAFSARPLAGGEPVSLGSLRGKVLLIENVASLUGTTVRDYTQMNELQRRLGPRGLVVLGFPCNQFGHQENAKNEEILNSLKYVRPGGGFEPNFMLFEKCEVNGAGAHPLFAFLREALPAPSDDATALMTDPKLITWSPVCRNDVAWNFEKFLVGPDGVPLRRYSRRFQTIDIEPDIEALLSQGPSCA

CCC1C(=O)OCC1Cc1cncn1C (stereo not given)
Potency [1]: inactive
Potency [2]: inactive
activity, negative = inhibition [3, 10]: -3.99% (inactive)
activity, negative = inhibition [3, 11]: -7.08% (inactive)
Potency [4]: inactive
Potency [5]: inactive
Potency [6]: inactive

CCCSc1ccc2nc(NC(=O)OC)[nH]c2c1
Potency [1]: inactive
Potency [2]: inactive
activity, negative = inhibition [3, 12]: -19.4% (inactive)
activity, negative = inhibition [3, 13]: -12.4% (inactive)
Potency [4]: inactive
Potency [5]: inactive
Potency [6]: inactive

O=C(O)[C@H](O)[C@@H](O)[C@H](O)[C@H](O)CO
Potency [1]: inactive
Potency [2]: inactive
activity, negative = inhibition [3, 10]: 1.4% (inactive)
activity, negative = inhibition [3, 11]: 5.65% (inactive)
Potency [4]: inactive
Potency [5]: inactive
Potency [6]: inactive

CC(N)C(=O)OC(C)(C)Cc1ccc(Cl)cc1 (stereo not given)
Potency [1]: inactive
Potency [2]: inactive
activity, negative = inhibition [3, 10]: 3.68% (inactive)
activity, negative = inhibition [3, 11]: 0.818% (inactive)
Potency [4]: inactive
Potency [5]: 10 µM (active)

COC(=O)[C@H]1[C@H]2C[C@@H]3c4[nH]c5cc(OC)ccc5c4CCN3C[C@H]2C[C@@H](OC(=O)/C=C/c2cc(OC)c(OC)c(OC)c2)[C@@H]1OC
Potency [1]: inactive
Potency [7]: inactive
Potency [8]: inactive

CCCCCCOc1ccccc1C(N)=O
Potency [1]: inactive
Potency [2]: inactive
activity, negative = inhibition [3, 10]: -23.7% (inactive)
activity, negative = inhibition [3, 11]: 1.07% (inactive)
Potency [4]: inactive
Potency [5]: inactive
Potency [6]: inactive

COc1cc2c3cc1Oc1cc(ccc1O)C[C@@H]1c4c(cc(OC)c(O)c4Oc4ccc(cc4)C[C@@H]3N(C)CC2)CC[N+]1(C)C
Potency [1]: inactive
Potency [2]: inactive
activity, negative = inhibition [3, 10]: 5.03% (inactive)
activity, negative = inhibition [3, 11]: 8.98% (inactive)
Potency [4]: inactive
Potency [5]: inactive
Potency [6]: inactive

Cc1ccc(C(=O)c2ccc(CC(=O)O)n2C)cc1
Potency [1]: inactive
Potency [2]: inactive
activity, negative = inhibition [3, 12]: -5.58% (inactive)
activity, negative = inhibition [3, 13]: 10.6% (inactive)
Potency [4]: inactive
Potency [5]: inactive
Potency [6]: inactive

O=C(O)c1ccccc1Nc1cccc(C(F)(F)F)c1
Potency [1]: inactive
Potency [2]: inactive
activity, negative = inhibition [3, 10]: -6.43% (inactive)
activity, negative = inhibition [3, 11]: 10.3% (inactive)
Potency [4]: inactive
Potency [5]: inactive
Potency [6]: inactive

CCCOC(=O)c1ccc(O)cc1
Potency [1]: inactive
Potency [2]: inactive
activity, negative = inhibition [3, 10]: 4.05% (inactive)
activity, negative = inhibition [3, 11]: 3.75% (inactive)
Potency [4]: inactive
Potency [6]: inactive

CCCC(=O)OC[C@@H](OC(=O)CCC)[C@@H](OC(=O)CCC)[C@H](Cn1c2nc(=O)[nH]c(=O)c-2nc2cc(C)c(C)cc21)OC(=O)CCC
Potency [1]: inactive
activity, negative = inhibition [3, 10]: -28.7% (inactive)

N=c1ccn2c(n1)O[C@H]1[C@H](O)[C@@H](CO)O[C@H]12
Potency [1]: inactive
Potency [2]: inactive
Z-AUC [9]: -1.72 (inactive)
Z-AUC [9, 14]: -1.24
Z-AUC ([9]; measured here: PEO4 Z-AUC): 0.152
activity, negative = inhibition [3, 10]: 4.44% (inactive)
activity, negative = inhibition [3, 11]: 4.16% (inactive)
Potency [4]: inactive
Potency [5]: inactive
Potency [6]: inactive

c1ccc2sc(SN3CCOCC3)nc2c1
Potency [1]: 20.2 µM (active)
Potency [2]: inactive
activity, negative = inhibition [3, 10]: -12.8% (inactive)
Potency [4]: inactive
Potency [5]: 11.2 µM (active)
Potency [6]: inactive

CCOc1ccc2nc(S(N)(=O)=O)sc2c1
Potency [1]: inactive
Potency [2]: inactive
activity, negative = inhibition [3, 10]: -5.98% (inactive)
Potency [4]: inactive
Potency [5]: inactive
Potency [6]: inactive

COC(=O)C1=C(C)NC(C)=C(C(=O)OCC(C)=O)C1c1ccccc1[N+](=O)[O-] (stereo not given)
Potency [2]: inactive

Nc1cc(-c2ccncc2)c[nH]c1=O
Potency [1]: inactive
Potency [2]: inactive
activity, negative = inhibition [3, 10]: 17.9% (inactive)
activity, negative = inhibition [3, 11]: 15.4% (inactive)
Potency [4]: inactive
Potency [6]: inactive

CCCCCCCCCCCC(=O)[O][Sn]([CH2]CCC)([CH2]CCC)[O]C(=O)CCCCCCCCCCC
Potency [1]: inactive
activity, negative = inhibition [3, 10]: -9.86% (inactive)
activity, negative = inhibition [3, 11]: -5.91% (inactive)
Potency [4]: inactive
Potency [5]: inactive
Potency [6]: inactive

CCOC(=O)c1ccccc1O
Potency [1]: inactive
Potency [2]: inactive
activity, negative = inhibition [3, 10]: 4.06% (inactive)
activity, negative = inhibition [3, 11]: 15.6% (inactive)
Potency [4]: inactive
Potency [5]: inactive
Potency [6]: inactive

O=C(OCc1ccccc1)c1ccccc1
Potency [1]: inactive
Potency [2]: inactive
activity, negative = inhibition [3, 10]: -9.71% (inactive)
activity, negative = inhibition [3, 11]: -8.05% (inactive)
Potency [4]: inactive
Potency [5]: inactive
Potency [6]: inactive

O=c1[nH]c2ccccc2n1CCCN1CCN(C(c2ccccc2)c2ccccc2)CC1
Potency [1]: inactive
Potency [2]: inactive
activity, negative = inhibition [3, 10]: -13.9% (inactive)
Potency [5]: 7.08 µM (active)

C=CCc1cccc(/C=N/NC(=O)CN2CCN(Cc3ccccc3)CC2)c1O
Potency [1]: inactive
Potency [2]: inactive
Z-AUC [9]: 0.78 (inactive)
Z-AUC [9, 14]: 0.857
Z-AUC ([9]; measured here: PEO4 Z-AUC): 0.395

Cc1c(Nc2ncccc2C(=O)O)cccc1C(F)(F)F
Potency [1]: inactive
Potency [2]: inactive
activity, negative = inhibition [3, 12]: 7.85% (inactive)
activity, negative = inhibition [3, 13]: -2.62% (inactive)
Potency [4]: inactive
Potency [5]: inactive
Potency [6]: inactive

c1ccc2sc(SSc3nc4ccccc4s3)nc2c1
Potency [1]: inactive
Potency [2]: inactive
activity, negative = inhibition [3, 10]: 6.98% (inactive)
activity, negative = inhibition [3, 11]: -5.71% (inactive)
Potency [4]: inactive
Potency [5]: inactive
Potency [6]: inactive

CN1[C@@H](CC(=O)c2ccccc2)CCC[C@H]1C[C@H](O)c1ccccc1
Potency [1]: inactive
Potency [2]: inactive
activity, negative = inhibition [3, 10]: -28.5% (inactive)
Potency ([3]; parasite line B): 12.6 µM (active)
Potency [4]: inactive
Potency [5]: 8.91 µM (active)
Potency [6]: 11.2 µM (active)
